# Results: PubChem BioAssay AID624504 (Sanford-Burnham Center for Chemical Genomics, 2012)
# Screen size: about 5,000 compounds; about 3,900 (78%) were called active. No stated cut-off is given here; in the data, active means inhibition above about 22%; inactive means the rest. The set was probably picked from earlier hits. The list is a sample of the results.
# Experiment: fluorescence retest of MPTP screen hits in isolated mitochondria, single concentration (AID 624504);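 further: 0% = DMSO vehicle and 100% = positive control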
# Conditions: membrane potential, Rhodamine 123 fluorescence, at 10 µM, stronger effect = higher value
row,Structure (SMILES),inhibition
1,O=C(NCCOc1ccccc1F)Nc1ccc(Br)cc1,71.7% (active)
2,CCCOc1ccc(C(=O)C(CCC(CNCC)C(=O)c2ccc(OCCC)cc2)CNCC)cc1 (stereo unspecified),-13.8% (inactive)
3,CCCCCCc1cc2cc(-c3nnc(-c4ccccc4)o3)c(=O)oc2cc1O,1.15% (inactive)
4,CCOC(=O)c1cc2cc(-c3c(C(=O)OCC)oc4cc(O)cc(O)c4c3=O)ccc2o1,47.3% (active)
5,O=[N+]([O-])c1ccc(NS(=O)(=O)c2ccccc2)c(Cl)c1,97.2% (active)
6,Cc1ccc(NC(=O)Nc2nnc(-c3ccncc3)s2)cc1,81.7% (active)
7,Oc1c(Cl)cc(Cl)c(Cl)c1Cc1c(O)c(Cl)cc(Cl)c1Cl,16.1% (inactive)
8,CCCCCC(O)c1cccc(OCc2ccc3ccccc3n2)c1 (stereo unspecified),76.1% (active)
9,Cc1nc2c(OCc3ccc(Cl)cc3)cccn2c1N(C)Cc1cccs1,106% (active)
10,O=C(CC(O)(C(F)(F)F)C(F)(F)F)Nc1ccc(Cl)c(Cl)c1,84.9% (active)
11,S=C(NCCCc1ccccc1)Nc1ccc(Br)cc1,91.8% (active)
12,CCCc1[nH]nc2c1C(c1c(C)nn(-c3ccccc3)c1Cl)C(C#N)=C(N)O2 (stereo unspecified),-3.33% (inactive)
13,Cc1ccc(Nc2c3c(nc4ccccc24)CCC3)cc1,76.8% (active)
14,CCN(CC)S(=O)(=O)c1ccc(N(C)Cc2ccc(C(F)(F)F)cc2)nc1,93.6% (active)
15,COc1cc(NC(=O)c2ccccc2NS(=O)(=O)c2ccc(Cl)s2)cc(OC)c1,75.8% (active)
16,CC1(C)CC(=O)c2sc(N)nc2C1,1.93% (inactive)
17,Fc1cc(F)c2nc(Nc3nc4c(F)cccc4s3)sc2c1,69.9% (active)
18,Cc1oc2cc([N+](=O)[O-])c(O)c([N+](=O)[O-])c2c1C(=O)c1ccc(Br)cc1,61.8% (active)
19,N#CCCN(C(=S)Nc1ccc(Cl)c(Cl)c1)C1CCCCC1,91.7% (active)
20,Cc1cccc(NC(=S)Nc2ccc(Br)cc2)c1,102% (active)
21,CS(=O)(=O)N(CC(=O)Nc1ccc(Cl)c(Cl)c1)C1CCCCC1,82.4% (active)

row,Structure (SMILES),inhibition
1,c1ccc(-c2cc3c(NCC4COc5ccccc5O4)ncnc3s2)cc1 (stereo unspecified),70.6% (active)
2,O=C(N/N=C/c1ccc(O)c(O)c1)C1c2ccccc2Oc2ccccc21,-9.84% (inactive)
3,O=C(CSc1nc2ccc([N+](=O)[O-])cc2[nH]1)c1ccc(Cl)cc1,76.5% (active)
4,Cc1nc2ccccc2cc1OCc1ccc(F)cc1,100% (active)
5,CCOC(=O)N1CCN(C(=O)C2CCN(c3ncnc4c3sc3cccc(F)c34)CC2)CC1,94.4% (active)
6,COc1ccc2oc(-c3cccc(NC(=O)CSc4ccc(Cl)cc4)c3)nc2c1,70.8% (active)
7,COc1cc(NS(=O)(=O)c2ccc(NC(C)=O)cc2)cc(OC)c1,47.9% (active)
8,CSc1nsc(NC(=O)Nc2ccccc2)n1,89.7% (active)
9,COc1ccc(Cn2c(=O)sc3ccccc32)cc1OC,38.6% (active)
10,CCC(C)(C)c1ccc(Oc2ccc(NC(=O)COC(=O)C3=COCCO3)cc2)cc1,55.3% (active)
11,O=C(Cc1ccc(Cl)c(Cl)c1)Nc1ccc(SC(F)F)cc1,73.8% (active)
12,O=C(Nc1cccc(S(=O)(=O)Nc2ccc(Cl)cc2)c1)c1ccc2c(c1)OCCO2,80.9% (active)
13,CC(C)OCCCNc1ncnc2c1[nH]c1ccc(F)cc12,110% (active)
14,Oc1c(Br)cccc1/C=N/Nc1c(F)c(F)c(F)c(F)c1F,72.3% (active)
15,CSc1nccc(NC(=O)c2ccc(C(C)(C)C)cc2)n1,91.4% (active)
16,FC(F)(F)Oc1ccc(NC(=S)NCc2ccccc2)cc1,90.9% (active)
17,Cc1cc(C)cc(OCC(=O)Nc2nc3ccc([N+](=O)[O-])cc3s2)c1,62.3% (active)
18,N#Cc1c(-c2cccs2)nc(SCC(=O)c2ccc(Br)cc2)[nH]c1=O,61.2% (active)
19,COc1ccc(/C=C(/CC(=O)Nc2ccc(C)cc2)c2nc3ccccc3s2)cc1,-7.49% (inactive)
20,O=C1CC(c2ccccc2)=NN1c1ccc([N+](=O)[O-])cc1,77.6% (active)
21,Brc1ccc(CSc2ccc(-c3ccco3)nn2)cc1,-1.72% (inactive)

row,Structure (SMILES),inhibition
1,Cc1ccc(C)c(NC(=S)NNC(=S)Nc2ccc(C(C)C)cc2)c1,85.3% (active)
2,O=C(Cc1cccc2ccccc12)NNC(=O)Nc1ccc(Cl)cc1,85.8% (active)
3,COc1ccc(/C=C2/SC(=O)N(CCCCCC(=O)Nc3ccccc3C(=O)O)C2=S)cc1,46.1% (active)
4,Nc1nnc(SCC(=O)Nc2ccc3nc(SCC(=O)Nc4ccccc4)sc3c2)s1,77.9% (active)
5,Cn1nccc1C(=O)NC1CCCc2c1cnn2-c1ccccc1F (stereo unspecified),96.6% (active)
6,Cc1csc(NC(=S)Nc2cccc(Cl)c2)n1,73.4% (active)
7,Cc1ccc(F)cc1NC(=O)Cc1nn(C)c(=O)c2ccccc12,29.6% (active)
8,COC(=O)c1c(C)[nH]c(C(=O)/C=C/c2ccc(Cl)cc2)c1C,86.5% (active)
9,CCCCOc1ccc(CSC(=N)N)cc1[N+](=O)[O-],-5.28% (inactive)
10,Cc1ccc(S(=O)(=O)N(CC(=O)Nc2cccc([N+](=O)[O-])c2)Cc2ccc(Cl)cc2)cc1,88.5% (active)
11,O=C(c1ccc(Cl)cc1)c1ccc(OCC(O)CN2CCCCC2)cc1 (stereo unspecified),-2.35% (inactive)
12,CN(C)Cc1ccccc1C1(O)c2ccccc2CSc2ccccc21 (stereo unspecified),-8.88% (inactive)
13,CCCCC(=O)NNC(=S)NC(=O)C(c1ccccc1)c1ccccc1,-2.85% (inactive)
14,CC(C)(CCl)C(=O)Nc1ccc(Sc2ccc(F)cc2)cc1,80.4% (active)
15,O=C(Nc1cccc(C(F)(F)F)c1)c1ccc(N2CCNCC2)c([N+](=O)[O-])c1,-27% (inactive)
16,c1ccc2c(c1)CSc1sccc1C2=C1CCNCC1,-11.2% (inactive)
17,O=C(CSc1nc(-c2ccccc2)cs1)Nc1cccc([N+](=O)[O-])c1,80.1% (active)
18,CCOC(=O)c1ccc(NC(=O)Cn2cnc3cc(C)c(C)cc32)cc1,88.8% (active)
19,CCN1/C(=C\c2ccc3ccccc3[n+]2CC)Sc2cc(C)ccc21,96.3% (active)
